Screening data: PubChem BioAssay, several laboratories
Hits are enriched below; roughly 1.4% of the tested compounds scored in any of these assays.
FadD28 binding – inhibitors of FadD28 bisubstrate probe binding, primary screen, biochemical, fluorescence polarization, single point | 360,000 tested, 0.22% active | inhibition, % at 12.5 µM | Mycobacterium tuberculosis FadD28 fatty-acid-AMP ligase | AID 588549, 2011; in the data active means inhibition above about 8.5%, passing the limit was not always enough
PrPC surface inh – inhibitors of human cell surface prion protein PrPC, primary screen, cell-based, TR-FRET. Major prion protein (Homo sapiens), P04156. TR-FRET read-out. inhibition, % at 13.8 µM. 370,000 tested, 0.43% active. AID 720596, 2013; in the data active means inhibition above about 24%
PriA SSB inh – inhibitors of Klebsiella pneumoniae PriA binding to SSB C-terminal tail, primary screen, biochemical, AlphaScreen | 430,000 tested, 0.6% active | inhibition, % at 33 µM | AlphaScreen SSBct-PriA binding, biotinylated peptide | PriA–SSB C-terminal tail interaction (Klebsiella pneumoniae); in the data active means inhibition mostly above about 37%, no sharp cut-off; inactive means mostly below about 20%
BH1578 lux ind – inducers of Vibrio cholerae quorum light production without autoinducers, primary screen, BH1578 luxS cqsA deficient, single point; V. cholerae BH1578 lux reporter, luminescence, 6 h; activation, % at 18.7 µM; 350,000 tested, 0.16% active; in the data active means activation mostly above about 9.7%, no sharp cut-off
PrP 5UTR inh – inhibition of PrP 5' UTR reporter expression | cell-based PrP 5' UTR mRNA reporter, plate reader | inhibition, % (test concentration not listed) | 340,000 tested, 0.35% active; in the data active means inhibition above about 52%
PrP UTR cherry – prion 5' UTR mRNA inhibition, cherry-pick retest | shares compounds with PrP 5UTR inh | inhibition, % at 2.5 µM | AID 504592, 2011 | 1,100 tested, 48% active | cell-based prion protein 5' UTR reporter, plate reader; in the data active means inhibition above about 54%
PrPC confirm – confirmation of inhibitors of cell surface human prion protein, confirmation, cell-based, TR-FRET | shares compounds with PrPC surface inh | inhibition, % at 13.8 µM | AID 743200, 2013 | cell surface PrPC level | 1,500 tested, 65% active; in the data active means inhibition above about 25%
LD9 tox – cytotoxicity in LD9 cells, cytotoxicity control for cell surface PrPc inhibitor project, cell-based, luminescence, high throughput; shares compounds with PrPC surface inh; luminescence viability; inhibition, % at 13.8 µM; 1,500 tested, 29% active; AID 743201, 2013; in the data active means inhibition above about 9.5%
A number is an active result.

For C=C1C(=O)O[C@@H]2C[C@@H](C)[C@@H]3C=CC(=O)[C@@]3(C)[C@@H](OC(=O)CC(=O)O[C@H]3[C@@H]4C(=C)C(=O)O[C@@H]4C[C@@H](C)[C@@H]4C=CC(=O)[C@]43C)[C@H]12 the results were FadD28 binding inactive, PrPC surface inh 98, PriA SSB inh inactive, BH1578 lux ind inactive, PrP 5UTR inh 95, PrP UTR cherry 98, PrPC confirm 99 and LD9 tox 99.
CCC1CN2CCc3cc(OC)c(OC)cc3C2CC1CC1NCCc2c1[nH]c1ccc(O)cc21 (stereo unspecified) was read as FadD28 binding inactive, PrPC surface inh 87, PriA SSB inh inactive, BH1578 lux ind inactive, PrP 5UTR inh 82, PrP UTR cherry 87, PrPC confirm 100 and LD9 tox 43.
For Cc1cc(C)cc(NC(=O)CCc2c(C)nn(-c3nc(C)cc(=O)[nH]3)c2C)c1 the results were PriA SSB inh inactive.
For COc1ccc(Nc2nc3c(C)cccn3c(=O)c2C=NCc2ccccc2)cc1 the results were FadD28 binding inactive, PrPC surface inh inactive, PriA SSB inh inactive, BH1578 lux ind inactive and PrP 5UTR inh inactive.
`Oc1ccccc1Nc1nc(NCc2ccco2)c2ccccc2n1` gave FadD28 binding inactive, PrPC surface inh inactive, PriA SSB inh inactive, BH1578 lux ind inactive and PrP 5UTR inh inactive.
`O=C(CSc1ncnc2ccccc12)Nc1cccc(S(=O)(=O)N2CCCC2)c1` gave FadD28 binding inactive, PrPC surface inh 70, PriA SSB inh inactive, BH1578 lux ind inactive, PrP 5UTR inh 85, PrP UTR cherry inactive, PrPC confirm 73 and LD9 tox inactive.
`CC(N)c1csc(Nc2ccc(C(=O)c3ccccc3)cc2)n1` (stereo unspecified) gave FadD28 binding inactive, PrPC surface inh inactive and BH1578 lux ind inactive.
CC1CCC/C=C/C2CC(O)CC2C(O)/C=C/C(=O)O1 (stereo unspecified) was read as FadD28 binding inactive, PrPC surface inh 89, BH1578 lux ind inactive, PrP 5UTR inh 83, PrP UTR cherry 88, PrPC confirm 95 and LD9 tox inactive.
C[C@H](CO)N1C[C@H](C)[C@@H](CN(C)S(=O)(=O)c2cccs2)Oc2ccc(NC(=O)Nc3ccccc3)cc2C1=O was read as FadD28 binding inactive, PrPC surface inh inactive, PriA SSB inh inactive, BH1578 lux ind inactive and PrP 5UTR inh inactive.
Screening Cc1ccc2nc(NC(=O)c3ccccn3)sc2c1 returned FadD28 binding inactive, PrPC surface inh 25, PriA SSB inh inactive, BH1578 lux ind inactive, PrP 5UTR inh 89, PrP UTR cherry 86, PrPC confirm 61 and LD9 tox 77.
`COC(=O)C1=C(C)NC2=C(C(=O)c3ccccc32)C1c1cccc(OC)c1` (stereo unspecified) gave FadD28 binding inactive, PrPC surface inh inactive, PriA SSB inh inactive, BH1578 lux ind inactive and PrP 5UTR inh inactive.
CC(=O)O[C@H]1C(=O)[C@]2(C)[C@H]([C@H](OC(=O)c3ccccc3)[C@]3(O)C[C@H](OC(=O)[C@H](O)[C@@H](NC(=O)c4ccccc4)c4ccccc4)C(C)=C1C3(C)C)[C@]1(OC(C)=O)CO[C@@H]1C[C@@H]2O was read as FadD28 binding inactive, PrPC surface inh 28, PriA SSB inh inactive, BH1578 lux ind inactive, PrP 5UTR inh 53, PrP UTR cherry 89, PrPC confirm 25 and LD9 tox inactive.
Screening CCCC(=O)Nc1ccc(S(=O)(=O)Nc2ccc3c(c2)OCC(C)(C)C(=O)N3)cc1 returned PriA SSB inh inactive.
`N#Cc1cn(C2OC(CO)C(O)C2O)c2ncnc(N)c12` (stereo unspecified) gave FadD28 binding inactive, PrPC surface inh 26, PriA SSB inh inactive, BH1578 lux ind inactive, PrP 5UTR inh 58, PrP UTR cherry 75, PrPC confirm 30 and LD9 tox 40.
CCSc1nnc2ccc(-c3ccc(Cl)cc3)nn12 was read as PriA SSB inh inactive.
`OCC1OC(n2ccc3c(NO)ncnc32)C(O)C1O` (stereo unspecified) gave FadD28 binding inactive, PrPC surface inh 53, BH1578 lux ind inactive, PrP 5UTR inh 89, PrP UTR cherry 85, PrPC confirm 44 and LD9 tox 92.
`CC1=CC(C)CC(C)OC(=O)CC(c2ccc(O)cc2)NC(=O)C(Cc2c(Br)[nH]c3ccccc23)N(C)C(=O)C(C)NC(=O)C(C)C1` (stereo unspecified) gave FadD28 binding inactive, PrPC surface inh 32, PriA SSB inh inactive, BH1578 lux ind inactive, PrP 5UTR inh 74, PrP UTR cherry 95, PrPC confirm 25 and LD9 tox 11.
For Cc1noc(C)c1CCC(=O)N1CCN(c2cc(C(F)(F)F)ncn2)CC1 the results were PriA SSB inh inactive.
`O=C(Nc1c(C(=O)c2ccc(Cl)cc2)oc2ccc(Br)cc12)c1ccc(F)cc1` gave PriA SSB inh inactive.
For COc1ccc(CC2C(=O)NC(C)C(=O)N(C)C3C(=O)N(C)C(Cc4ccc(O)c(c4)Oc4ccc(cc4)C3O)C(=O)NC(C)C(=O)NC(C)C(=O)N2C)cc1 (stereo unspecified) the results were FadD28 binding inactive, PrPC surface inh 87, PriA SSB inh inactive, BH1578 lux ind inactive, PrP 5UTR inh 53, PrP UTR cherry inactive, PrPC confirm 95 and LD9 tox 38.
`Cc1cc(NC(=O)CSc2nc(C(C)(C)C)nc3ccccc23)no1` gave FadD28 binding inactive, PrPC surface inh inactive, PriA SSB inh inactive, BH1578 lux ind inactive and PrP 5UTR inh inactive.
For Oc1c(Br)cc(Br)cc1C=Nn1c(-c2ccccc2)n[nH]c1=S the results were PriA SSB inh inactive.
`O=S(=O)(NCCn1ccn2nccc12)c1cccnc1` gave PriA SSB inh inactive.
NC(=O)c1cn(C2OC(CO)C(O)C2O)c2ncnc(N)c12 (stereo unspecified) was read as FadD28 binding inactive, PrPC surface inh 56, PriA SSB inh inactive, BH1578 lux ind inactive, PrP 5UTR inh 88, PrP UTR cherry 97, PrPC confirm 58 and LD9 tox 40.
OCC1=C[C@@H](O)C2C=CO[C@@H](O[C@@H]3O[C@H](CO)[C@@H](O)[C@H](O)[C@H]3O)C12 (stereo partly specified) was read as FadD28 binding inactive, PrPC surface inh inactive, PriA SSB inh inactive, BH1578 lux ind inactive and PrP 5UTR inh inactive.
